High-throughput results deposited in PubChem by National Center for Advancing Translational Sciences (NCATS).
Sampled rows, rich in hits. Any-hit rate of the full collection: about 7.9%.
MCF10A rerep: A quantitative high throughput screen for small molecules that induce DNA re-replication in MCF 10a normal breast cells; MCF 10A DNA re-replication, Hoechst nuclear intensity, 48 h; Potency, µM (doses to about 46.1 µM), inactives show at the highest dose activity, positive = re-replication, most hits filed as activators; 350,000 compounds, 2.9% hits; also: % of control where 0% means no effect; nearly all actives have a fitted effect of over 50% in size
HT1080 IDH1KD tx: qHTS for induction of synthetic lethality in tumor cells producing 2HG: qHTS for the HT-1080-IDH1KD cell line | AID 686971, 2013 | HT-1080 IDH1 knockdown viability, ATP luminescence, 48 h | Potency, µM (doses to about 46.1 µM), without a hit: at the highest dose activity, negative = toxicity, actives largely listed as cytotoxic | 360,000 compounds, 2% hits;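 also: 0% = DMSO wells and -100% = cell-free medium wells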
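Cytotoxicity counter-line: IDH1KD HT-1080, 48 h, CellTiter-Glo. Curves classed by r2, magnitude and activity.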
SW480 rereplic: A quantitative high throughput screen for small molecules that induce DNA re-replication in SW480 colon adenocarcinoma cells. SW480 DNA re-replication, Hoechst DNA content imaging, 48 h. Potency, µM (titrated, usually from 46.1 µM), for the others: at the highest dose re-replication activation, actives largely listed as activators. 340,000 compounds, 1.8% hits. AID 624297, 2012; also: % of control where 0% means no effect; nearly all actives have a fitted effect of over 55% in size
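Readout is total intensity of Hoechst-stained nuclei, excited at 405 nm and collected at 500-530 nm. Compound treatment lasted 48 hr at 37 C in 5% CO2 before staining.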
HT1080NT lethal: qHTS for induction of synthetic lethality in tumor cells producing 2HG: qHTS for the HT-1080-NT fibrosarcoma cell line. HT-1080-NT fibrosarcoma viability, CellTiter-Glo ATP luminescence, 48 h. Potency, µM (top dose mostly 46.1 µM), without a hit: at the highest dose activity, negative = less viability, usual class: cytotoxic. 360,000 compounds, 1.6% hits;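 also: NT is the 2HG producing partner of a matched IDH1 knockdown line; 0% = DMSO-treated cells and -100% = media-only wells without cells; nearly all actives have a fitted effect of over 55% in size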
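Luminescent CellTiter-Glo readout after 48 hours of compound exposure at 37 degrees C defined viability of HT-1080-NT cells. Activity was normalized to DMSO wells and cell-free media wells; concentration-response curves were fitted and assigned curve classes.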
KB-V1 cytotox: qHTS assay for MDR1-selective chemotherapeutics: Primary screen using the drug-selected MDR subline cells KB-V1 | AID 1347076, 2019 | 400,000 compounds, 3.4% hits | KB-V1 MDR cells viability, CellTiter-Glo, 72 h | Potency, µM (series often up to 46.1 µM), actives largely listed as cytotoxic; also: % is scaled to controls: 0 for no effect and ±100 for the full control effect; nearly all actives have a fitted effect of over 60% in size
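Compound-treated KB-V1 multidrug-resistant cells, 72 h, 37 degrees C; viability by CellTiter-Glo. Fitted qHTS curves give the values.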
KB-3-1 tox: qHTS assay for MDR1-selective chemotherapeutics: Primary screen using the parental adenocarcinoma cell KB-3-1 | KB-3-1 viability, CellTiter-Glo ATP luminescence, 72 h | Potency, µM (doses to about 46.1 µM), hits mostly cytotoxic | 400,000 compounds, 1.4% hits; also: % is scaled to controls: 0 for no effect and ±100 for the full control effect; nearly all actives have a fitted effect of over 60% in size
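KB-3-1 cells, DMEM (no phenol red) + 10% FBS; compound by pin transfer, 72 h, 37 °C. Readout: CellTiter-Glo luminescence after 10 min. Data normalized, curve-fitted.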
Starred values were filed as active, the others as inactive; i = inactive; ? = inconclusive; . = no result shown; [ ] = remark or other dose. Calls follow the shape of the dose curve; as a rule, active = well fitted curve in the direction sought with a large enough effect; inconclusive = small, poorly fitted or top-dose-only effect, or another doubt; inactive = no such curve, though single readings can be large; an effect the other way counts as inactive or inconclusive. Potency is read from the fitted curve at half-maximal effect.

SMILES | MCF10A rerep | HT1080 IDH1KD tx | SW480 rereplic | HT1080NT lethal | KB-V1 cytotox | KB-3-1 tox
NS(=O)(=O)c1cccc(NC(=O)COC(=O)/C=C/c2nc3ccccc3s2)c1 | ? | 9.9% | -1.4% | 6.9% | ? | i
O=C(c1ccc(Cl)cc1)c1cn(Cc2ccccc2)c2cc3c(cc2c1=O)OCCO3 | . | . | . | . | i | i
Cc1c(C(=O)NCc2ccc(Cl)c(Cl)c2)sc(=O)n1Cc1cccc(F)c1 | . | ? | . | ? | ? | i
O=C1[C@@H](Oc2ccccc2)[C@@H](c2cnc3ccccc3c2)N1c1ccccc1 | ? | 20.6µM* | ? | ? | i | i
O=C(CCN1CCN(Cc2ccccc2)CC1)Nc1ccc(OCc2ccccc2)cc1 | ? | -20.5% | 18.7% | -13.3% | 2.59µM* | ?
COc1ccccc1NS(=O)(=O)c1cc(NC(=O)c2sccc2C)ccc1N1CCOCC1 | 8.1% | -27.6% | 11.2% | -21.9% | i | i
Cc1cc(-c2nnc(-c3cc4ccccc4oc3=O)o2)c(C)n1-c1ccccc1 | 5.8µM* | 8.2% | ? | 4.4% | ? | ?
CCC(C)(C)C(=O)Nc1ncc(S(=O)(=O)c2ccc([N+](=O)[O-])cc2)s1 | ? | -27.2% | ? | -16.0% | i | i
C/C(=N\NC(=O)CNc1cccc(Cl)c1C)c1cccs1 | 19.9% | 9.4% | 18.4µM* | 1.7% | i | i
C(=NN=C1c2ccccc2-c2ccccc21)c1ccc2c(c1)OCO2 | 9.1% | 1.4% | 1.6% | 0.2% | ? | i
Cc1ccc(Cn2nnc3c(=O)n(CC(=O)NCc4ccccc4)cnc32)cc1 | 9.2µM* | ? | 9.2µM* | ? | i | ?
O=C(NCc1cccnc1)c1cc(Sc2cccc(Cl)c2)nc2ccccc12 | ? | 0.1% | 0.8% | -14.6% | 16.4µM* | ?
CCc1nc2c(OCCOc3ccc(F)cc3)cccn2c1N(C=O)Cc1ccc(OC)cc1 | . | 0.4% | . | 1.7% | 18.4µM* | i
NC1=C(Cl)C(=O)c2ccccc2C1=O | ? | ? | 16.4µM* | ? | i | ?
CC(=O)Nc1ccc(S(=O)(=O)NNc2ccc([N+](=O)[O-])cc2)cc1 | ? | 16.4µM* | -3.8% | ? | i | ?
OCc1nc2ccccc2n1CC(O)Cn1ccc2ccccc21 (stereo not given) | 5.5% | -8.2%[9.24 µM] | -2.7% | -20.2% | 20.6µM* | ?
CCCn1nc(NC(=O)COC)c2cc3cccc(C)c3nc21 | 9.6% | -0.2% | 3.0% | 2.1% | i | i
Nc1nonc1-n1nnc(C(=O)N/N=C/c2ccc(Br)cc2)c1CSC1=NCCS1 | ? | ? | ? | -10.6% | i | ?
CN(C)c1ccc(/C=C2\CCC/C(=C\c3ccccc3)C2=O)cc1 | 18.4µM* | 11.8% | 15.4% | 12.1% | 18.4µM* | i
N=c1c(-c2nc3ccccc3[nH]2)cc(C(=O)c2ccco2)nn1-c1ccccc1 | 2.3% | -0.4% | 7.31µM* | -1.9% | i | i
N#Cc1ccc(-c2nc3ccc(Br)cc3c(=O)n2O)cc1 | 0.7% | 9.7% | -4.5% | 1.3% | i | ?
O=C(C[N+]12CCCc3cccc(c31)CCC2)c1ccc2ccc3cccc4ccc1c2c34 | . | . | . | . | i | ?
O=C1S/C(=C\c2ccc(N3CCOCC3)o2)C(=O)N1Cc1c(F)cccc1Cl | 10.8% | 3.55µM* | 4.3% | ? | i | i
Cc1ccc(CNC(=O)Cc2csc3ccccc23)cc1 | . | . | . | . | i | i
COc1ccc(CNc2cc(C)nc3ccc(OC)cc23)cc1 | ? | 14.6µM* | ? | ? | ? | i
SMILES | MCF10A rerep | HT1080 IDH1KD tx | SW480 rereplic | HT1080NT lethal | KB-V1 cytotox | KB-3-1 tox
Cc1[nH]c2ccccc2c1/C=N/NC(=O)c1cc(-c2ccccc2)n[nH]1 | 0.0% | 14.6µM* | -19.3% | 14.6µM* | i | i
CN(Cc1ccccc1)S(=O)(=O)c1ccc(Cl)c(C(=O)NCc2ccc3c(c2)OCO3)c1 | -1.6% | -11.4% | -99.7% | -5.6% | 11.6µM* | i
Cc1c(NC(=O)/C(C#N)=C/c2ccc(-c3cccc(Cl)c3)o2)c(=O)n(-c2ccccc2)n1C | ? | -20.9% | ? | -29.5% | 9.2µM* | ?
Cc1cc(/C=C2\Sc3ccccc3N2C)cc(C)[n+]1CC1CCCO1 (stereo not given) | ? | ? | 9.2µM* | 9.2µM* | i | 0.651µM*
Cn1nnnc1SCC(=O)Nc1ccccc1-c1ccccc1 | 2.1% | 8.6% | -4.7% | 3.3% | i | i
CCCCCC1(C)NC(=S)N(c2ccccc2)N1 (stereo not given) | 1.8% | ? | -3.3% | ? | i | i
COc1cc(C2C(C(=O)c3ccc(C)o3)=C(O)C(=O)N2CCN2CCOCC2)ccc1OCCC(C)C (stereo not given) | 18.0% | 21.1% | 2.2% | 8.7% | i | i
Cc1cccc(NC(=O)C2CCN(c3nc4ccccc4[nH]3)CC2)c1C | . | . | . | . | i | i
Cc1cc(NC(=O)CSc2nc3c(C)cccc3cc2C#N)no1 | ? | ? | ? | -1.5% | ? | ?
COc1ccc2c(c1)C(=O)C(=O)N2CC1COc2ccccc2O1 (stereo not given) | ? | -26.7% | ? | ? | ? | 14.6µM*
CCCC[n+]1c(C)ccc2ccccc21 | . | . | . | . | i | ?
COc1ccc(CCNC(=O)CCC(=O)N2CCOc3ccccc32)cc1OC | 7.6% | 8.6% | -4.0% | 2.5% | i | i
CCCC(=O)N(Cc1cc(=O)[nH]c2ccccc12)c1cccc(C)c1 | -0.6% | -13.8% | 8.6% | -5.9% | i | i
O=C(NNC(=O)c1ccccc1Br)c1ccc(SCC2CCCO2)c([N+](=O)[O-])c1 (stereo not given) | ? | 14.4% | 0.8% | 15.1% | 23.1µM* | i
CN(Cc1ccccc1)C(=O)c1ncn2c1c(=O)[nH]c1cccnc12 | . | 9.4% | . | 4.8% | i | i
